Test results reported in PubChem BioAssay.
Activity calls are given as the source filed them. Unless noted, the rule behind the calls is not given here.

Legend:
[1] = system: Wnt5a (protein binding on small-molecule microarray); assay: Wnt5a binders on small-molecule microarray, primary screen, biophysical, 635/667 nm fluorescence (AID 1142); settings: 635 nm fluorescence, higher = more signal;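 note: fluorescence read at 667 nm with signal to noise per printed feature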
[2] = cell viability in Huh7 cells, primary screen, cytotoxicity control for HCV replication inhibitor project, CellTiter-Glo luminescence, basal, 48 h (AID 1143); settings: Huh7 HCV replicon, higher = more signal, called active from +8 up or from −8 down;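 note: Huh7 hepatoma cells carrying a hepatitis C replication reporter with no stimulus; test concentration not given here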
[3] = P. aeruginosa biofilm formation inhibitors, primary screen, PAO1 strain, BacTiter-Glo luminescence, LB-PBS (AID 1144); settings: 12 h, higher = more signal
[4] = CREB reporter modulators without forskolin, primary screen, cell-based, PC12, CRE-LacZ reporter, unstimulated (AID 1145); settings: no forskolin, luminescence, 4.5 h, higher = more signal, called active from +8 up or from −8 down
[5] = CREB reporter modulators under forskolin, primary screen, cell-based, PC12, CRE-LacZ reporter, forskolin-stimulated (AID 1146); settings: luminescence, 4.5 h, higher = more signal, called active from +8 up or from −8 down;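 note: PC12 cells with 6xCRE LacZ reporter stimulated by forskolin 10 µM; beta-galactosidase reporter signal reflecting CREB driven transcription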
[6] = biological target: Streptavidin (Streptomyces avidinii) (UniProt P22629); assay: streptavidin binders on small-molecule microarray, primary screen, artefact control for SMM compound annotation, biophysical, 635/667 nm fluorescence (AID 1147); settings: streptavidin binding, higher = more signal;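 note: signal reflects streptavidin binding to arrayed compounds as a control protein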
[7] = small-molecule binders of probe aInhba, primary screen, biochemical, small-molecule microarray, 635/667 nm fluorescence (AID 1148); settings: higher = more signal;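 note: score merges 667nm spot fluorescence with signal-to-noise for antibody binding to printed compounds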
Torsin-1A (Homo sapiens) [8] = biological target: Torsin-1A (Homo sapiens) (UniProt O14656); assay: torsin A binders from cell lysate, primary screen, small-molecule microarray, wild-type, 635/667 nm (AID 1149); settings: COS7 hTOR1A-WT lysate, 635 nm fluorescence, higher = more signal
Torsin-1A (Homo sapiens) [9] = biological target: Torsin-1A (Homo sapiens) (UniProt O14656); assay: small-molecule binders of mutant TOR1A in lysate, primary screen, cell lysate, small-molecule microarray, COS7 lysate, 635/667 nm fluorescence (AID 1150); settings: COS7 hTOR1A mutant lysate, 635 nm fluorescence, higher = more signal;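 note: score pools 667 nm emission and signal to noise measuring lysate protein binding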
[10] = system: Sonic hedgehog protein (Shh); assay: small-molecule binders of Shh protein, primary screen, biochemical, small-molecule microarray, 635/667 nm fluorescence (AID 1151); settings: small-molecule microarray binding, 635 nm fluorescence; higher = more signal;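 note: Shh protein binding to compounds spotted on small-molecule microarray slides; score combines spot fluorescence intensity with signal-to-noise across triplicate slides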

Chain of Streptavidin (Streptomyces avidinii) (P22629 whole entry, looked up): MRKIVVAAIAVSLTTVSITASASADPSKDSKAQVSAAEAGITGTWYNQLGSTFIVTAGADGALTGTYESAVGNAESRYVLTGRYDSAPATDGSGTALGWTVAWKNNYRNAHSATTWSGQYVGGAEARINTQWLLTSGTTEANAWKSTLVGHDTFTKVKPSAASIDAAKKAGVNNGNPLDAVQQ
Chain of Torsin-1A (Homo sapiens) (O14656 whole entry, looked up): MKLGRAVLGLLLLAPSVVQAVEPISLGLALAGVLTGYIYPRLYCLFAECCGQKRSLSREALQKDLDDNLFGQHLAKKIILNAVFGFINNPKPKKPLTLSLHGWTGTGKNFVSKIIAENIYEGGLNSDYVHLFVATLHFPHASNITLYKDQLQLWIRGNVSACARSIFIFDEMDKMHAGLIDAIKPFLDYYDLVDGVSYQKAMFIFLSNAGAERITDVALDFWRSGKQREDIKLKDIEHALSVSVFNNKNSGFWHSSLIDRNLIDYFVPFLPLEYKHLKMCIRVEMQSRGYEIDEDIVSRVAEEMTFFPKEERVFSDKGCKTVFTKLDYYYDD

Row | SMILES | composite z-score [1] | z-score [2] | z-score [3] | z-score [4] | z-score [5] | composite z-score [6] | composite z-score [7] | composite z-score (Torsin-1A (Homo sapiens) [8]) | composite z-score (Torsin-1A (Homo sapiens) [9]) | composite z-score [10]
1 | [N-]=[N+]=Nc1ccccc1[C@@H]1OC(c2ccc(OCCCO)cc2)=N[C@]1(CCS(=O)(=O)c1ccccc1)C(=O)N1CCOCC1 | 1.3 | -2.26 (inactive) | -0.199 (inactive) | 1.8 (inactive) | -1.49 (inactive) | 1.52 | 0.165 | 0.46 | 1.63 | -0.29
2 | CC(C)(C)N1CC=CC23O[C@@H]4C=CCOC(=O)[C@@H]4[C@H]2C(=O)N(CCCCCO)[C@@H]3C1=O (stereo not given in full) | -0.248 | 0.228 (inactive) | 0.123 (inactive) | -0.631 (inactive) | 0.687 (inactive) | -1.41 | -0.421 | -0.803 | -1.05 | -0.15
3 | CCCCCN1CC=CC23O[C@@H]4/C=C\CCCOC(=O)C4[C@H]2C(=O)N(CCCCCCO)[C@@H]3C1=O (stereo not given in full) | -0.686 | -1.95 (inactive) | -2.51 (inactive) | -1.44 (inactive) | -0.43 (inactive) | -1.21 | -0.128 | 0.61 | 0.474 | 0.124
4 | C=CCC(OC(C)=O)[C@@H]1[C@@H](N(Cc2cc3ccccc3o2)C(=O)c2ccc(C)cc2)c2cc(OCCCO)ccc2N1C(=O)c1ccc2ccccc2c1 (stereo not given in full) | 0.132 | 0.0491 (inactive) | -0.571 (inactive) | 3.93 (inactive) | 0.697 (inactive) | 0.0282 | -0.0963 | -0.353 | -0.0172 | 0.218
5 | COC(=O)[C@@]1(Cc2ccccc2)N=C(c2ccc(OCCCO)cc2)O[C@H]1c1ccccc1N=[N+]=[N-] | 0.805 | -4.03 (inactive) | -0.0344 (inactive) | 2.95 (inactive) | -1.52 (inactive) | -1.09 | 0.25 | 3.85 | 3.84 | 2.07
6 | COC(=O)[C@@]1(Cc2ccccc2)[C@H]2c3cc(C(=O)N(C)C)n(Cc4c(-c5ccccc5)noc4C)c3C[C@H]2CN1C(=O)c1ccccc1 | 0.235 | -2.2 (inactive) | -0.0247 (inactive) | 0.201 (inactive) | -0.732 (inactive) | 1.47 | 0.308 | 0.301 | 0.584 | -0.141
7 | CN1C(=O)C2C(C1=O)C1C=C(CCCO)C2C(c2cccs2)N1C (stereo not given) | 0.0691 | -0.273 (inactive) | 0.0748 (inactive) | 0.236 (inactive) | 0.289 (inactive) | -0.96 | 0.141 | -0.381 | -0.332 | -0.11
8 | CC(C)N1CC=CC23O[C@@H]4C=CCOC(=O)[C@@H]4[C@H]2C(=O)N(CCO)[C@@H]3C1=O (stereo not given in full) | -0.967 | 0.273 (inactive) | -0.289 (inactive) | -1.3 (inactive) | -0.67 (inactive) | -1.05 | -0.302 | -2.5 | -1.48 | 0.643
9 | O=C1N(CCS(=O)(=O)c2ccccc2)c2ccccc2C[C@@]12COC(c1ccc(OCCCO)cc1)=N2 | 0.576 | -1.46 (inactive) | 0.261 (inactive) | 0.218 (inactive) | -0.151 (inactive) | 0.906 | 0.362 | 0.784 | 0.967 | 0.534
10 | C=CCC(OC(C)=O)[C@@H]1[C@@H](N(Cc2cccc3ccccc23)C(=O)c2ccc(C)cc2)c2cc(OCCCO)ccc2N1C(=O)Cc1ccc(OC)cc1 (stereo not given in full) | -0.0466 | -0.798 (inactive) | -0.738 (inactive) | -0.402 (inactive) | -0.281 (inactive) | 0.547 | -0.189 | 0.291 | 0.553 | 0.562
11 | O=C1O[C@H](c2ccccc2)[C@H](c2ccccc2)N2[C@H]1[C@@H](C(=O)Nc1nc3ccccc3s1)[C@]1(C(=O)Nc3ccccc31)[C@H]2c1ccc(O)cc1 | 0.0365 | -1.69 (inactive) | -0.363 (inactive) | 0.478 (inactive) | 0.757 (inactive) | 1.2 | -0.0736 | -0.0245 | 0.414 | 1.51
12 | CC(C)C[C@@H]1NC(=O)[C@@H]2C[C@H](C(=O)NCCCCCC[N+](C)(C)C)[C@H](c3ccc(O)cc3)N2C1=O | 0.0505 | 0.0436 (inactive) | -0.555 (inactive) | -0.532 (inactive) | 0.0161 (inactive) | 0.313 | -0.0448 | 1.08 | 0.767 | 2.03
13 | Cc1ccccc1C(O)C1C=CC2C(=O)N(C)C(=O)C2N1N1CCCCC1 (stereo not given) | 0.343 | 0.896 (inactive) | 0.46 (inactive) | -0.133 (inactive) | -0.0415 (inactive) | 1.24 | 0.462 | 0.851 | 0.696 | 0.0488
14 | CC(C)C[C@@H]1NC(=O)[C@H]2C[C@@H](C(=O)NCCCCCNC(=O)CS)[C@@H](c3cccc(OCCO)c3)N2C1=O | 1.1 | -1.07 (inactive) | 0.644 (inactive) | 0.289 (inactive) | 0.0824 (inactive) | 0.024 | -0.0112 | 1.07 | 0.867 | 2.09
15 | O=C1OCC=C[C@H]2OC34C=CCN(c5ccc6ccccc6c5)C(=O)[C@H]3N(CCCO)C(=O)[C@@H]4[C@@H]12 (stereo not given in full) | -0.701 | -2.14 (inactive) | 0.179 (inactive) | 0.337 (inactive) | 0.27 (inactive) | -0.835 | -0.0675 | -1.69 | -1.38 | -0.372
16 | COC(=O)C(CC#Cc1ccc2c(c1)[C@]1(C(=O)N2)[C@H](c2ccc(OCCO)cc2)N2[C@H](c3ccccc3)[C@H](c3ccccc3)OC(=O)[C@H]2[C@@H]1C(=O)NC[C@H](O)c1ccccc1)C(=O)OC | 0.593 | -1.17 (inactive) | -0.923 (inactive) | 0.0384 (inactive) | -0.926 (inactive) | 0.472 | 0.0442 | 0.413 | 0.532 | 1.4
17 | COc1ccc(C#Cc2ccc3c(c2)[C@]2(C(=O)N3)[C@H](c3ccc(O)cc3)N3[C@H](c4ccccc4)[C@H](c4ccccc4)OC(=O)[C@H]3[C@@H]2C(=O)N2CCCCCCC2)cc1 | 1.12 | -3.96 (inactive) | -1.42 (inactive) | 0.0653 (inactive) | -0.648 (inactive) | 1.9 | 1.43 | 1.55 | 1.43 | 2.09
18 | CN1C=C(C(=O)OCCS(C)(=O)=O)C(C(=O)OCCS(C)(=O)=O)=CC(CCCO)=CC1C1CC1 (stereo not given) | -0.102 | -0.134 (inactive) | -0.483 (inactive) | -0.844 (inactive) | -0.657 (inactive) | 0.207 | -0.128 | -0.0089 | 0.344 | 0.501
19 | C[C@]1(C(=O)NCc2ccccc2)c2ccccc2C(=O)N(Cc2ccc(OC(F)(F)F)cc2)[C@H]1c1ccc(CO)cc1 | 0.272 | -3.15 (inactive) | -0.808 (inactive) | 0.414 (inactive) | -0.958 (inactive) | -0.232 | -0.0719 | -0.0977 | 0.223 | -0.135
20 | Cc1ccccc1C(O)C1C=CC2C(=O)N(C)C(=O)C2N1Nc1ccccc1 (stereo not given) | 0.125 | 0.881 (inactive) | 0.149 (inactive) | -0.522 (inactive) | -0.0967 (inactive) | 1.69 | 0.112 | 0.0494 | 0.303 | -0.0269
21 | [N-]=[N+]=NCc1ccccc1C[C@@]1(C(=O)N2CCOCC2)N=C(c2ccc(OCCCO)cc2)O[C@@H]1c1ccccc1CN=[N+]=[N-] | 1.44 | -3.44 (inactive) | -1.02 (inactive) | 1.7 (inactive) | -0.0755 (inactive) | 1.56 | 0.985 | 0.375 | 0.193 | 0.704
22 | COc1cc2c(cc1OC)CN(C(=O)[C@@H]1[C@H]3C(=O)O[C@H](c4ccccc4)[C@H](c4ccccc4)N3[C@H](c3ccccc3OCCO)[C@@]13C(=O)Nc1ccc(C#CCNC(N)=O)cc13)CC2 | 0.38 | -2 (inactive) | -0.105 (inactive) | -0.168 (inactive) | -0.0826 (inactive) | 0.684 | 0.32 | 0.593 | 0.812 | 1.38
23 | CO[C@H]1O[C@H](CO)[C@@H](OC(=O)Nc2ccc3c(c2)OCO3)[C@H](OC(=O)Nc2ccccc2)[C@H]1OC(=O)Nc1ccccc1 | 0.446 | -5.46 (inactive) | -0.785 (inactive) | 1.16 (inactive) | -2.23 (inactive) | 0.869 | 0.0906 | 0.487 | 1.11 | 1.43
24 | COC(=O)[C@]1(Cc2ccccc2N=[N+]=[N-])N=C(c2ccc(OCCCO)cc2)O[C@@H]1c1ccccc1N=[N+]=[N-] | -0.104 | -5.35 (inactive) | 0.337 (inactive) | 2.85 (inactive) | -1.04 (inactive) | 0.105 | -0.0762 | -1.45 | 0.283 | 0.765
25 | CN(C)CCCCNC(=O)[C@H]1C[C@H]2C(=O)N[C@@H](Cc3ccccc3)C(=O)N2[C@H]1c1ccc(O)cc1 | 0.335 | -2.14 (inactive) | -1.49 (inactive) | -1.9 (inactive) | -0.32 (inactive) | 1.34 | -0.128 | 1.87 | 0.734 | 2.09
26 | CCCN1C(=O)[C@]2(COC(c3ccc(OCCCO)cc3)=N2)Cc2ccccc21 | 0.526 | -1.62 (inactive) | 0.786 (inactive) | 0.913 (inactive) | -1.39 (inactive) | 0.0066 | 0.0756 | 0.416 | 0.01 | 0.184
27 | C[C@]1(C(=O)NCc2ccccc2)c2ccccc2C(=O)N(Cc2cc(F)cc(C(F)(F)F)c2)[C@H]1c1ccc(CO)cc1 | -0.0261 | -1.8 (inactive) | -0.255 (inactive) | 0.0909 (inactive) | -0.323 (inactive) | -0.859 | 0.13 | -0.956 | -1.47 | -0.436
28 | CC(C)CNC(=O)[C@@]1(c2ccc([N+](=O)[O-])cc2)CC(=O)N(CC23CC4CC(CC(C4)C2)C3)[C@@H]1c1ccc(CO)cc1I | 0.777 | -4.95 (inactive) | -0.266 (inactive) | 0.145 (inactive) | 1.07 (inactive) | 0.574 | 0.11 | 0.283 | 0.578 | 2.02
